Measured values: ChEMBL document CHEMBL4513216, “Probing the Open Global Health Chemical Diversity Library for Multistage-Active Starting Points for Next-Generation Antimalarials” (ACS Infect Dis, 2020)
The campaign covered roughly 69,000 compounds. About 8,600 (12%) showed an effect of 50% or more. The sample as a whole holds a higher share of strong results than the screen did.

system: Plasmodium berghei; test: Screen against P. berghei liver stage (PbLuc), transformed with Luciferase, at 10uM; assay type: functional, HepG2; conditions: tested at 10 uM

| Structure (SMILES) | INHIBITION |
| --- | --- |
| OC1(CN2CCCC2)COCCN(c2cc(C(F)(F)F)ccn2)C1 (stereo not given) | -16% |
| CCc1nccn1-c1cncc(C2CCCN2CC(=O)N2CCCC2)n1 (stereo not given) | 4.08% |
| CCOc1ccccc1CNC(=O)N(CC)C(C)c1cccnc1 (stereo not given) | -1.25% |
| Cc1cccc(CN2CCOCC3(CCN(C4CCOCC4)C3)C2)c1 (stereo not given) | -35.9% |
| CNC(=O)C1(Cc2cc(C(C)C)no2)CCN(Cc2ccccn2)C1 (stereo not given) | 11.9% |
| CCN1C[C@H]2CCN(C(=O)NC)CC[C@H]2S1(=O)=O | -0.813% |
| Cc1nc(N(C)C)nc2c1COCC21CCN(C(=O)NCC(C)C)C1 (stereo not given) | -43.8% |
| CN(CC(=O)NCC(F)(F)F)Cc1nc2c(s1)CCCC2 | 46.7% |
| Cc1nc2c(c(=O)[nH]1)CN(C(=O)CC[C@@H]1CCCN3CCCC[C@H]13)C2 | -1.85% |
| Cc1cc(NCc2cn(C)nc2-c2cccnc2)n(C)n1 | -17.1% |
| NC(=O)CN1CCC(NC(=O)COCCOc2ccccc2)CC1 | 31.6% |
| c1cncc(-n2cnnc2CC2CCNCC2)c1 | 8.08% |
| CCc1cc(O)n2nc(C3CCN(C(=O)c4cccnc4)CC3)cc2n1 | 13.3% |
| CC(=O)N1CCN(C(=O)CN2CCCC2c2c(C)nn(C)c2C)CC1 (stereo not given) | 50.1% |
| CCN1CCC(CC(=O)NCc2cc(C)nn2C)CC1 | -6.59% |
| O=C(c1cccnc1)N1CCOC(c2ccc(-c3cncnc3)cn2)C1 (stereo not given) | 31.6% |
| CCc1c(C)n(C)c2nc3ccccc3n2c1=O | -13.8% |
| Cn1ccnc1CN1CCN2C[C@H](Oc3ccccc3)C[C@H]2C1 | 39.8% |
| Cc1cnn(C2CN(Cc3nc4cc(Cl)ccc4n3C)C2)c1 | -10.6% |
| CCCN1CCC(N2CCC(Cn3cc(C4CC4)nn3)CC2)CC1 | 52.2% |
| CS(=O)(=O)CCN(CCCO)C1CCc2ccccc21 (stereo not given) | 18.3% |
| Cc1ccnc(C2(C)CCCN2S(=O)(=O)c2cccnc2)n1 (stereo not given) | 21.2% |
| CN(Cc1ccccc1)S(=O)(=O)N1C[C@H](C2CC2)[C@@H](N)C1 | -43.1% |
| Cc1ccc(C(=O)NS(=O)(=O)c2cc(Br)ccc2C)c(=O)[nH]1 | 25.6% |

| Structure (SMILES) | INHIBITION |
| --- | --- |
| N#CCCn1cnc2c(F)cc(Br)cc2c1=O | 53.9% |
| COc1ccc(CN2CCC3(CC2)CCN(c2ncccn2)CC3)cc1 | 67.7% |
| Cc1cc(-c2cnc(N3CCSCC3)nc2C(C)C)on1 | 50.8% |
| CCCS(=O)(=O)N1C[C@@H]2CN(Cc3ccoc3)CCO[C@@H]2C1 | -58.9% |
| c1cnc(N2C[C@H]3CCN(CCN4CCCC4)C[C@H]3C2)cn1 | 57.5% |
| CN(Cc1ccccc1NCc1cccnc1)C(=O)c1cccs1 | 49.3% |
| COCC(=O)N1CC[C@]2(O)CCN(C(=O)CCc3ccsc3)C[C@@H]2C1 | 26.9% |
| Cc1ccc(NC2CCN(C(=O)CCc3nccs3)CC2)nn1 | -48.4% |
| CNS(=O)(=O)CCCN1CCN(C(C#N)c2ccccc2)CC1 (stereo not given) | 47.3% |
| CCn1cc(-c2cc(C(F)F)n3nc(CC(=O)O)nc3n2)cn1 | 53% |
| Cc1ncc(CN2CCC3(CC2)CC(=O)N(C)C3)cn1 | 55.9% |
| Cc1ccc(N2CCCC(NCc3cccc4c3OCO4)C2)nn1 (stereo not given) | 16.8% |
| O=C(NCc1ccncc1)C1=NOC2(CCCNC2)C1 (stereo not given) | -6.21% |
| COCCN1C[C@@H](C)[C@@]2(COCCN(C(=O)c3ccccn3)C2)C1 | 36.2% |
| COc1ccc2cc(C3CN(C(=O)COC(C)C)CCO3)ccc2c1 (stereo not given) | 69.15% |
| Cc1ccc(C)c(OCC(O)CN(C)CC(=O)Nc2cc(C)on2)c1 (stereo not given) | 84.3% |
| O=C(NCCOc1ccc2c(c1)OCO2)N1CCC1 | 23.4% |
| Cc1cc(C(F)(F)F)nn1CCCNC(=O)C1CCN(S(C)(=O)=O)CC1 | 0.87% |
| c1ccc(CN2CCOC3(CCCN(c4nccs4)C3)C2)cc1 (stereo not given) | 43.9% |
| Cc1ccc(N2CCC3(CCN(C(=O)c4ccoc4)CC3)CC2)nn1 | -0.27% |
| Cn1cc(C2CCCN2C(=O)c2ccc(NC3CC3)nc2)cn1 (stereo not given) | 22.25% |
| Cc1cc(F)cc(CN2CCCn3nc(CNS(C)(=O)=O)cc3C2)c1 | 24.9% |
| CN(C)Cc1nnc(C2CCN(c3ncccn3)CC2)n1C1CC1 | -12.1% |
| CS(=O)(=O)N1CCc2[nH]nc(Cc3cccs3)c2C1 | 0.472% |

| Structure (SMILES) | INHIBITION |
| --- | --- |
| CCn1nc(C(C)C)cc1C(=O)NCC1CCCN(c2ccccn2)C1 (stereo not given) | 45% |
| COc1cccc(-n2nnc(C(=O)N3CCCCCC3)c2C)c1 | 2.845% |
| CC(C(=O)NCc1ccc(N2CCNC(=O)C2)cc1)n1cncn1 (stereo not given) | 27.1% |
| CN(C)CC1(O)CCN(Cc2cnc3c(-c4ccccc4)cnn3c2)C1 (stereo not given) | 20.2% |
| CCc1nc(C2CCCN2Cc2nnc(C3CC3)o2)no1 (stereo not given) | -5% |
| O=C(Cc1cccs1)N1CC[C@H]2[C@H]1CCN2Cc1cccnc1 | -25.8% |
| CC(C)c1n[nH]c(C2CN(C(=O)Cn3ccccc3=O)CCO2)n1 (stereo not given) | 62.1% |
| Cc1nc(COCc2nc3c(o2)CN(C(=O)c2ccc[nH]2)C3)cs1 | -13.9% |
| CCOC(=O)CCn1cnc2onc(-c3ccc(OC)cc3)c2c1=O | 71.4% |
| O=C(CC1CC1)N[C@@H]1CN(Cc2ccoc2)C[C@@H]2CCCO[C@@H]21 | 3.25% |
| O=C(c1ccccc1Cl)N1CCN(CCc2ccccn2)CC1 | 30% |
| COCC1CN(c2ncccn2)Cc2cnn(CC3CC3)c21 (stereo not given) | 84.2% |
| CN1CCO[C@@H]2CN(C(=O)Cc3cccs3)CC[C@@H]2C1 | 26.7% |
| Nc1nnc(C2CC(=O)N(c3ccccc3)C2)s1 (stereo not given) | 44.9% |
| O=C([C@H]1C[C@H]2OCC[C@H]2N(C(=O)c2ccccn2)C1)N1CCCCO1 | 22.2% |
| OCc1ccc(N2CCN(c3ncccn3)CC2)c(F)c1 | 31.3% |
| CC(C)n1nc2c(cc1=O)CN(CCOc1cccc(C#N)c1)CC2 | 23.1% |
| Cc1cccc(CNCc2ccc(NC(=O)NC(C)C)cc2)c1 | 47.1% |
| O=C1NCCN(CC2CC2)C12CCN(Cc1ccccc1)CC2 | 47.4% |
| O=C(CO)N1CCC(c2cncc(-c3cccc(Cl)c3)n2)CC1 | 46.6% |
| COc1ccc(-c2nccnc2C2CCN(C(C)=O)CC2)cc1 | 40.9% |
| O=c1cc(CN2C[C@@H]3CC[C@H]2CN(Cc2ccccc2)C3)[nH]c(=O)[nH]1 | 34% |
